From PubChem BioAssay
Arbovirus anti – blocks arbovirus infection | actives 0.37% (n = 200,000) | arbovirus infection cell-based antiviral screen | inhibition, % at 10 µM | AID 1251; in the data active = inhibition above about 30%
MEKK2 mut-MEK5 – signal of MEK5 binding to mutant human MEKK2 PB1 domain; AID 1530; percent response, % at 10 µM; actives 0.35% (n = 290,000); bead flow cytometry, Alexa488-MEK5 binding to MEKK2 mutant; in the data active = percent response above about 24%, passing the limit was not always enough
Pf gamet viab – kills late stage P. falciparum gametocytes; P. falciparum stage V gametocytes, ATP luminescence, 24 h; inhibition, % at 10.9 µM; actives 0.065% (n = 150,000); AID 743093;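 active = inhibition above the mean plus 3 SD of compounds within the control limits, set per campaign, cut at about 38% in these data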
MEKK3 PB1 HTS – raises or lowers MEK5 binding to the human MEKK3 PB1 domain | Q99759 | bead-based flow cytometry, Alexa488-MEK5 binding to MEKK3; actives lie on both sides; 0 = blocked by unlabeled MEK5, 100 = vehicle | binding response (% of control), % at 10 µM | actives 1.4% (n = 290,000) | AID 1529;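 active = binding response more than 3 SD above or below the average of its plate-row segment, actives on both sides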;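 note: Alexa488 bead fluorescence after subtracting the streptavidin-only scavenger bead signal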
Target sequence (Q99759 whole entry, looked up, the tested form may be a part): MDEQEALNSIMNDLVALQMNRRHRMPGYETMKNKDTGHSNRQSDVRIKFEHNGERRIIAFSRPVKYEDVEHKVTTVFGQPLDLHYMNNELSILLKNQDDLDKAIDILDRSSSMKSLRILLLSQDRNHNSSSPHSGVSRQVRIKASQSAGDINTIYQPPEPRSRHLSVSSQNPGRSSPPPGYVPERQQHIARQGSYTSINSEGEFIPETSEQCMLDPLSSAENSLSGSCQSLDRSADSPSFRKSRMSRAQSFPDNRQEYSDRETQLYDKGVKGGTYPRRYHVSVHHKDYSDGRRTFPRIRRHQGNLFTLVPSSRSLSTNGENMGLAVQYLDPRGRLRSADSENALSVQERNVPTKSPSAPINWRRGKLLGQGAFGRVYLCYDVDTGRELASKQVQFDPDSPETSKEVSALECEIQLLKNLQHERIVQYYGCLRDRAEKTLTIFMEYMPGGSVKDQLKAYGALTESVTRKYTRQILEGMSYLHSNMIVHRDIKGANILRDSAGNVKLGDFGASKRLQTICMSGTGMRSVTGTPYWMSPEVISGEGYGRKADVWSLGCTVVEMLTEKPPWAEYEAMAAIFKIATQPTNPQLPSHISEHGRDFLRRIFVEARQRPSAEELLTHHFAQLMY
MEKK2 WT-MEK5 – raises or lowers MEK5 binding to wildtype human MEKK2 PB1 domain. Q9Y2U5. bead flow cytometry, Alexa488-MEK5 binding to MEKK2 WT; actives lie on both sides. binding response (% of control), % at 10 µM. actives 1.1% (n = 290,000). AID 1531; in the data active = binding response below about 67% or above about 130%
MEKK2wt confirm – raises or lowers MEK5 binding to wildtype human MEKK2, retest; shares compounds with MEKK3 PB1 HTS; bead flow cytometry, Alexa488-MEK5 binding to MEKK2 WT; actives lie on both sides; binding response (% of control), % at 10 µM; actives 2.4% (n = 5,900); AID 1892; in the data active = binding response below about 16% or above about 210%; inactive = in between
MEKK2mut-MEK5 – signal of MEK5 binding to mutant human MEKK2, retest; shares compounds with MEKK3 PB1 HTS; AID 1893; actives 2% (n = 5,900); bead flow cytometry, Alexa488-MEK5 binding to MEKK2 mutant; percent response, % at 10 µM; in the data active = percent response mostly above about 71%, no sharp cut-off; inactive = mostly below about 38%;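 note: higher means compound restores mutant binding toward wildtype level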
MEKK3-MEK5 inh – confirmation of inhibitors of MEK5 binding to human MEKK3. shares compounds with MEKK3 PB1 HTS. bead flow cytometry, Alexa488-MEK5 binding to MEKK3; active compounds read low. binding response (% of control), % at 10 µM. actives 1.8% (n = 5,900);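 active = binding response below 72% of control, or above a set upper limit, though filed actives all read lower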;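 note: lower values mean stronger disruption of MEK5 binding to MEKK3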
Numbers stand for hits; 0 = inactive; - = no result shown; [ ] = another dose, or the depositor's remark. The list is not random: actives were taken first. Their share in the collection is about 2.4%.

SMILES | Arbovirus anti | MEKK2 mut-MEK5 | Pf gamet viab | MEKK3 PB1 HTS | MEKK2 WT-MEK5 | MEKK2wt confirm | MEKK2mut-MEK5 | MEKK3-MEK5 inh
NC(=O)c1ccsc1NC(=O)c1coc2ccccc2c1=O | 0 | 0 | 0 | 0 | 0 | - | - | -
COCCn1c(=NC(=O)CCS(=O)(=O)c2ccccc2)sc2cc(F)ccc21 | - | 0 | - | 0 | 0 | - | - | -
COc1ccccc1NC(=O)CNC(=O)c1ccccc1 | 0 | 0 | 0 | 0 | 0 | - | - | -
CC(=O)Nc1sc(/C(C#N)=C\c2cccc(Cl)c2)nc1-c1ccc(C)cc1 | 0 | 0 | 0 | 0 | 13.0[inhibitor] | 0 | 0 | 0
Cc1ccc(/C=C\c2nccc3c2[nH]c2ccccc23)cc1 | 0 | 0 | 0 | 0 | 174.0 | 0 | 0 | 0
O=S(=O)(Nc1ccc(-c2nnc(SCc3ccc(Cl)cc3)o2)cc1)c1ccccc1 | 31 | 0 | 0 | 131 | 0 | 0 | 0 | 0
Cc1cc(Br)ccc1-n1[nH]c(C)c(C=Nc2cccc3nsnc23)c1=O | 0 | 0 | 0 | 0 | 41.0[inhibitor] | 0 | 0 | 0
COC(=O)CN1C(=O)N/C(=C/c2ccccc2OC)C1=O | 0 | 0 | 0 | 131 | 0 | 0 | 0 | 0
Cc1cc2nc(SCCOC(=O)Nc3cccc(Cl)c3)nc(C)c2cc1C | 0 | 0 | 0 | 153 | 0 | 0 | 0 | 0
CCOc1ccc(Oc2c(/C=N/NC(C)=O)c(C)nn2-c2ccccc2)cc1 | 0 | 0 | - | 0 | 0 | - | - | -
O=[N+]([O-])c1ccc(Cl)c(S(=O)(=O)n2ccnc2)c1 | - | 0 | 0 | 130 | 0 | 0 | 0 | 0
COc1ccc(-c2nn(-c3ccccc3)cc2/C=C/C(=O)OCC(=O)Nc2cccc(C#N)c2)cc1 | 0 | 0 | 0 | 130 | 0 | 0 | 0 | 0
Cc1nc(-c2ccc(C(=O)Nc3cc(S(N)(=O)=O)ccc3C)cc2)cs1 | - | 0 | 0 | 0 | 0 | - | - | -
COc1ccc(CCNC(=O)CCS(=O)(=O)c2ccc3c(c2)NC(=O)C(C)S3)cc1OC (centres undefined) | - | 0 | - | 0 | 0 | - | - | -
COc1ccccc1N(CC(=O)NCC1CCCO1)C(=O)CNS(=O)(=O)c1ccc(Cl)cc1 (centres undefined) | - | 0 | 0 | 128 | 0 | 0 | 0 | 0
COc1ccc(NC(=O)CCC(=O)c2cccs2)cc1S(=O)(=O)Nc1ccc(Cl)cc1 | 0 | 0 | 0 | 0 | 0 | - | - | -
CCc1c(C)nc2ncnn2c1N1CCCC(C(=O)NCc2cccs2)C1 (centres undefined) | 0 | 0 | 0 | 0 | 0 | - | - | -
C[C@@H]1C[C@H]2[C@@H]3CCC4=CC(=O)C=C[C@]4(C)[C@@]3(F)[C@@H](O)C[C@]2(C)[C@H]1C(=O)CO | 0 | 0 | - | 122.0 | 0 | 0 | 0 | 0
O=C(O)/C=C/c1ccc(S(=O)(=O)Nc2ccc(OCc3ccccc3)cc2)cc1 | - | 0 | 0 | 73[inhibitor] | 0 | 0 | 0 | 0
Cc1cc(C)c(C#N)c(N2CCCC2)n1 | 0 | - | 0 | - | - | - | - | -
CCn1c(SCC(=O)NC)nnc1C(C)C | 0 | 0 | - | 0 | 0 | - | - | -
Cc1ccc(-n2nnnc2SCC(=O)NC2CCCc3ccccc32)c(C)c1 (centres undefined) | 0 | 0 | 0 | 0 | 0 | - | - | -
O=C(O)CC/C(=N/Nc1ccc([N+](=O)[O-])cc1)C(=O)O | - | 0 | 0 | 75[inhibitor] | 0 | 0 | 0 | 0
COc1ccc(-c2noc(CN(C(=O)C(C)(C)C)C(C)C)n2)cc1 | 0 | 25.0 | 0 | 0 | 0 | 0 | 0 | 0
CCc1cc2cc(C)ccc2nc1SCC(=O)Nc1cc(C)on1 | 0 | 0 | - | 128 | 0 | 0 | 0 | 0
SMILES | Arbovirus anti | MEKK2 mut-MEK5 | Pf gamet viab | MEKK3 PB1 HTS | MEKK2 WT-MEK5 | MEKK2wt confirm | MEKK2mut-MEK5 | MEKK3-MEK5 inh
O=S1(=O)CC(O)C(Nc2ccccc2)C1 (centres undefined) | 0 | 0 | - | 0 | 0 | - | - | -
CCn1c(=O)n(CC)c2cc(N3CCCC3)c(NC(=O)c3c(F)cccc3F)cc21 | - | 0 | - | 0 | 0 | - | - | -
O=c1cc(CSc2nnc(COc3ccccc3)o2)c2ccccc2[nH]1 | 0 | 0 | - | 125 | 0 | 0 | 0 | 0
CC(C)c1ccc(CNC(=O)CSCC(=O)Nc2ccc3ccccc3c2)cc1 | 0 | 0 | - | 0 | 140 | 0 | 0 | 0
CCNc1nc2c(c(=O)n(C)c(=O)n2C)n1CCCc1ccccc1 | - | 0 | 0 | 0 | 0 | - | - | -
COc1cc(NC(=O)c2cc(C)nc3ccccc23)cc(OC)c1OC | 0 | 0 | - | 142 | 0 | 0 | 0 | 0
